Experimental findings from paper PMC7862700, “An all-to-all approach to the identification of sequence-specific readers for epigenetic DNA modifications on cytosine” are described below.

Holding throughout (test): DAPPL (digital affinity profiling via proximity ligation, sequencing); 10 mM Tris-HCl pH 7.5, 50 mM NaCl, 1 mM DTT, 4% glycerol, room temperature, 30 min; GST-TFs on glutathione beads, 16-mer random dsDNA library, 0.1% formaldehyde crosslink after washing; high values mean tight binding
Common to all, as to details: protein: recombinant; tags: N-terminal GST; dsDNA, one strand shown

One assay has as its target T1, FLI1 (Homo sapiens, UniProt Q01543 1-452).
T1 sequence: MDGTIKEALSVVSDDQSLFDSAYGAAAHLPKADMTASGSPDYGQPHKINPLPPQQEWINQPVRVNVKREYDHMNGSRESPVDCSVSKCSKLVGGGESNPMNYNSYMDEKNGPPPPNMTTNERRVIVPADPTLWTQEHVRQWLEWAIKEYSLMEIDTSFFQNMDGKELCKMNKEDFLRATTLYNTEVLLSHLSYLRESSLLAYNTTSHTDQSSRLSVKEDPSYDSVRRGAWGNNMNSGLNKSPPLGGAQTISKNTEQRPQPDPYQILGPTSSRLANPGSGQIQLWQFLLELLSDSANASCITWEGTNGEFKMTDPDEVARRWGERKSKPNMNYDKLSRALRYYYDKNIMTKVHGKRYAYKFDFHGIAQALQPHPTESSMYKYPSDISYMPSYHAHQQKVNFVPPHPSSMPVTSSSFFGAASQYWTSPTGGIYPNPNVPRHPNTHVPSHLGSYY
The gist of the method: (§1)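 Pools of DNA-barcoded human transcription factors, expressed in yeast as GST fusions on glutathione beads and combined with a tag-only sample, were incubated with 200 nmole of a 16-mer random double-stranded DNA library. Incubation took 30 min at room temperature in Tris/NaCl/DTT/glycerol buffer and was followed by washing, 0.1% formaldehyde crosslinking, proximity ligation (BsaI/T4 ligase, 1 h, 37 °C), PCR amplification and sequencing on an Illumina NextSeq500. Binding signal is the ratio of a hexamer's read frequency for a factor to its frequency for the tag-only sample.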

The target of a further assay is T2, ELK1 (Homo sapiens, UniProt P19419 1-428).
T2 sequence: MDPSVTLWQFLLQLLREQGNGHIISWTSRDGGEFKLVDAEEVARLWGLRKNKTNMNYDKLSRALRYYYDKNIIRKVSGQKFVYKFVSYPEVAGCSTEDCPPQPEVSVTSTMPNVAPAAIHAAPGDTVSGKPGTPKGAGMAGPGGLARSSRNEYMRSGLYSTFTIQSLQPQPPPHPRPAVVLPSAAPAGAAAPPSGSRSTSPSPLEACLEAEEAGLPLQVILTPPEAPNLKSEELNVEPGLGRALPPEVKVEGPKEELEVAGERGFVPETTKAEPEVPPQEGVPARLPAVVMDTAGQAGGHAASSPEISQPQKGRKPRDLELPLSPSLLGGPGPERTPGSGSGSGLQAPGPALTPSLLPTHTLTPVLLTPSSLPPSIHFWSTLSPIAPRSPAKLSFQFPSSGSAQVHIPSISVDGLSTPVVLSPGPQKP
The method, boiled down:
as §1

The target of another assay is T3, GABPA (Homo sapiens, UniProt Q06546 1-454).
T3 sequence: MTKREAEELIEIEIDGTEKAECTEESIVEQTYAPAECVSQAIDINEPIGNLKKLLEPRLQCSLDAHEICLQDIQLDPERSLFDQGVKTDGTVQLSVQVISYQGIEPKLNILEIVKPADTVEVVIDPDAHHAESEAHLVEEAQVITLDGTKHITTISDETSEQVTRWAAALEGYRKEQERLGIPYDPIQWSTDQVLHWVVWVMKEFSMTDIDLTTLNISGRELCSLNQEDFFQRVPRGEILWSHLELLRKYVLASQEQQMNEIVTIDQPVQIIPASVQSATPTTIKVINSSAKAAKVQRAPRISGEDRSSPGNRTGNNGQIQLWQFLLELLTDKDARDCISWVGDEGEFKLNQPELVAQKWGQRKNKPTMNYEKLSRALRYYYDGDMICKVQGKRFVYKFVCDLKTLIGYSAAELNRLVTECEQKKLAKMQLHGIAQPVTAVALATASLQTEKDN
The method, boiled down: as §1

The target in the next assay is T4, ERG (Homo sapiens, UniProt P11308 1-479).
T4 sequence: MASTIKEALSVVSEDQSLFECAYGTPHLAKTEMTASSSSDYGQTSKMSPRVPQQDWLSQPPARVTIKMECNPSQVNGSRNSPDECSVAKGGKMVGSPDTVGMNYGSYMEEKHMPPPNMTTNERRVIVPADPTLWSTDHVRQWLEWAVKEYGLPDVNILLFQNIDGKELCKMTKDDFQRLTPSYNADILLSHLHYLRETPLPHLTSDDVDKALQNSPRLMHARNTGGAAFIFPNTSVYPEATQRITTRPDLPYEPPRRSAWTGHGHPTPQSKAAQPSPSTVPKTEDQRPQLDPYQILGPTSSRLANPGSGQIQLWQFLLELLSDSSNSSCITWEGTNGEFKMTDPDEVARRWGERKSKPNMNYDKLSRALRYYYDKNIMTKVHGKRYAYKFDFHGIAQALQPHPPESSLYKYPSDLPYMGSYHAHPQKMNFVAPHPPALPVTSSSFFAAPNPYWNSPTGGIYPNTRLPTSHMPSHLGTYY
The gist of the method:
as §1

In another assay the target is ELF1 (Homo sapiens, UniProt P32519 1-619). The gist of the method: as §1
The target in the next assay is T5, EHF (Homo sapiens, UniProt Q9NZC4 1-300).
T5 sequence: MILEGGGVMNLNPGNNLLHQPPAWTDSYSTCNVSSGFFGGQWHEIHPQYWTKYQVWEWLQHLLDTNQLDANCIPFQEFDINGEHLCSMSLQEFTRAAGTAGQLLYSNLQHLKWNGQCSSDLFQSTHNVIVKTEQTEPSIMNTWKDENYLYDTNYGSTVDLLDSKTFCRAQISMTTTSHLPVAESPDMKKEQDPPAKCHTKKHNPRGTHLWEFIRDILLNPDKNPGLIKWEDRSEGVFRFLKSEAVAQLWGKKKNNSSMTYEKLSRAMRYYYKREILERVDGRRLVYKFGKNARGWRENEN
The gist of the method: as §1

The next assay concerns the target SPI1 (Homo sapiens, UniProt P17947 1-270). The gist of the method: as §1
The target of another assay is SPIB (Homo sapiens, UniProt Q01892 1-262). The gist of the method:
as §1

The next assay addresses T6, ELK3 (Homo sapiens, UniProt P41970 1-407).
T6 sequence: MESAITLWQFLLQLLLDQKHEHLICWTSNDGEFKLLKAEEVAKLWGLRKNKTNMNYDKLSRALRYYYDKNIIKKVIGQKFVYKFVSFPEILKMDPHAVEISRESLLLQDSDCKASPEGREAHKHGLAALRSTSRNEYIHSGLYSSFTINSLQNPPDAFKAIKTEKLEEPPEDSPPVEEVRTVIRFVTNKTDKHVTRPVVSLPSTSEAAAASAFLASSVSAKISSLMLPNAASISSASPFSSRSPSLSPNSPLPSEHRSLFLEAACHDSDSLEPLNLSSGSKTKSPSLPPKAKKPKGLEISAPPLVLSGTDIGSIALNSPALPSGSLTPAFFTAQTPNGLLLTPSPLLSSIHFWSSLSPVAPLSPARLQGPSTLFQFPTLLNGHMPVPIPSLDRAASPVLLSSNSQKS
The method, boiled down: as §1

Chain of ELF1 (P32519 whole entry): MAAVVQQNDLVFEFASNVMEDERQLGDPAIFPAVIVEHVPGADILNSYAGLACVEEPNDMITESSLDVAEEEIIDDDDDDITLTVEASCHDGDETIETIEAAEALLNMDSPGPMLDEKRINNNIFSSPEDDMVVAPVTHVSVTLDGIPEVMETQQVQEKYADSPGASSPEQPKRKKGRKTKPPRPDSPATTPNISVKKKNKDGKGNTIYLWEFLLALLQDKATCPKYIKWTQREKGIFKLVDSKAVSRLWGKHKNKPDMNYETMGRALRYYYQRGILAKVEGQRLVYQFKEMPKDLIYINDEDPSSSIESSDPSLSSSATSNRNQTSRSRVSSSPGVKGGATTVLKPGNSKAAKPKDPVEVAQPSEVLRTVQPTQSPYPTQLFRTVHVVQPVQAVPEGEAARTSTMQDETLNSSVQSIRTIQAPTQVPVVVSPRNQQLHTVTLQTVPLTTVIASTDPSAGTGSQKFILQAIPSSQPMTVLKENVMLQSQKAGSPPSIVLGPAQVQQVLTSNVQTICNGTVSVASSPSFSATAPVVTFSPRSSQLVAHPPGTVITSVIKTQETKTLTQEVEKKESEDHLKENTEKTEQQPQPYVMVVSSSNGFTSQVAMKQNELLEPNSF
Chain of SPIB (Q01892 whole entry): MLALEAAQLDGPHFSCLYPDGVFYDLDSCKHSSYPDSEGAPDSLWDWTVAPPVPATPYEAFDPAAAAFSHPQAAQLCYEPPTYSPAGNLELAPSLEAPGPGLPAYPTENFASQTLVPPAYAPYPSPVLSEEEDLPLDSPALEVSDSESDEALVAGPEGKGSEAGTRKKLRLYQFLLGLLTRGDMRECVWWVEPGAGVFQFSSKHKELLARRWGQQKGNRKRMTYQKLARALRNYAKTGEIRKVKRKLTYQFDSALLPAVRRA

With AACAAG, the binding signal in the assay with FLI1 is 1.08 fold enrichment (6-mer frequency, TF over GST control); with ELK1 it was 1.08 fold enrichment (6-mer frequency, TF over GST control); with GABPA, 1.15 fold enrichment (6-mer frequency, TF over GST control); with ERG, 1.14 fold enrichment (6-mer frequency, TF over GST control); with ELF1, 1.13 fold enrichment (6-mer frequency, TF over GST control); with EHF it was 1.17 fold enrichment (6-mer frequency, TF over GST control). In addition, the binding signal with SPI1 is 1.04 fold enrichment (6-mer frequency, TF over GST control); with SPIB, 1.06 fold enrichment (6-mer frequency, TF over GST control); in the assay with ELK3, 1.22 fold enrichment (6-mer frequency, TF over GST control).
CGAGCT: the binding signal is 1.02 fold enrichment (6-mer frequency, TF over GST control) in the assay with FLI1; 1.02 fold enrichment (6-mer frequency, TF over GST control) with ELK1; 1.09 fold enrichment (6-mer frequency, TF over GST control) with GABPA; 1.04 fold enrichment (6-mer frequency, TF over GST control) with ERG; 1.06 fold enrichment (6-mer frequency, TF over GST control) with ELF1; 1.13 fold enrichment (6-mer frequency, TF over GST control) with EHF. In addition, the binding signal is 1.03 fold enrichment (6-mer frequency, TF over GST control) with SPI1; 1.04 fold enrichment (6-mer frequency, TF over GST control) with SPIB; 1.06 fold enrichment (6-mer frequency, TF over GST control) with ELK3.
In the case of AGCCTC, the binding signal is 1.39 fold enrichment (6-mer frequency, TF over GST control) in the assay with FLI1; 1.3 fold enrichment (6-mer frequency, TF over GST control) in the assay with ELK1; 1.31 fold enrichment (6-mer frequency, TF over GST control) in the assay with GABPA; 1.21 fold enrichment (6-mer frequency, TF over GST control) in the assay with ERG; 1.25 fold enrichment (6-mer frequency, TF over GST control) with ELF1; 1.13 fold enrichment (6-mer frequency, TF over GST control) with EHF. For the same sequence, the binding signal is 1.26 fold enrichment (6-mer frequency, TF over GST control) in the assay with SPI1; 1.07 fold enrichment (6-mer frequency, TF over GST control) with SPIB; 1.21 fold enrichment (6-mer frequency, TF over GST control) with ELK3.
Turning to ACCCGC, the binding signal is 1.27 fold enrichment (6-mer frequency, TF over GST control) with FLI1; 1.29 fold enrichment (6-mer frequency, TF over GST control) with ELK1; 1.35 fold enrichment (6-mer frequency, TF over GST control) in the assay with GABPA; 1.21 fold enrichment (6-mer frequency, TF over GST control) with ERG; 1.33 fold enrichment (6-mer frequency, TF over GST control) with ELF1; 1.2 fold enrichment (6-mer frequency, TF over GST control) with EHF. The binding signal in the assay with SPI1 is 1.32 fold enrichment (6-mer frequency, TF over GST control); with SPIB, 1.27 fold enrichment (6-mer frequency, TF over GST control); in the assay with ELK3 it was 1.32 fold enrichment (6-mer frequency, TF over GST control).
In the case of AATCGC, the binding signal in the assay with FLI1 is 1.12 fold enrichment (6-mer frequency, TF over GST control); with ELK1, 1.09 fold enrichment (6-mer frequency, TF over GST control); with GABPA it was 1.14 fold enrichment (6-mer frequency, TF over GST control); with ERG, 1.07 fold enrichment (6-mer frequency, TF over GST control); in the assay with ELF1, 1.13 fold enrichment (6-mer frequency, TF over GST control); with EHF it was 1.16 fold enrichment (6-mer frequency, TF over GST control). Besides, the binding signal with SPI1 was 1.05 fold enrichment (6-mer frequency, TF over GST control); with SPIB, 1.08 fold enrichment (6-mer frequency, TF over GST control); in the assay with ELK3, 1.16 fold enrichment (6-mer frequency, TF over GST control).
With CCACGC, the binding signal is 1.28 fold enrichment (6-mer frequency, TF over GST control) with FLI1; 1.2 fold enrichment (6-mer frequency, TF over GST control) with ELK1; 1.28 fold enrichment (6-mer frequency, TF over GST control) with GABPA; 1.16 fold enrichment (6-mer frequency, TF over GST control) with ERG; 1.22 fold enrichment (6-mer frequency, TF over GST control) in the assay with ELF1; 1.12 fold enrichment (6-mer frequency, TF over GST control) with EHF. The binding signal was 1.07 fold enrichment (6-mer frequency, TF over GST control) in the assay with SPI1; 1.14 fold enrichment (6-mer frequency, TF over GST control) in the assay with SPIB; 1.31 fold enrichment (6-mer frequency, TF over GST control) with ELK3.
As for GGGCTT, the binding signal with FLI1 is 1.31 fold enrichment (6-mer frequency, TF over GST control); with ELK1 it was 1.18 fold enrichment (6-mer frequency, TF over GST control); in the assay with GABPA, 1.15 fold enrichment (6-mer frequency, TF over GST control); with ERG, 1.21 fold enrichment (6-mer frequency, TF over GST control); with ELF1 it was 1.19 fold enrichment (6-mer frequency, TF over GST control); with EHF, 1.24 fold enrichment (6-mer frequency, TF over GST control). The binding signal with SPI1 was 1.1 fold enrichment (6-mer frequency, TF over GST control); with SPIB, 1.2 fold enrichment (6-mer frequency, TF over GST control); in the assay with ELK3 it was 1.41 fold enrichment (6-mer frequency, TF over GST control).
